# Sampled rows, rich in hits. Any-hit rate of the full collection: about 3.4%.
# TEAD-YAP block = TEAD-YAP interaction inhibition, primary screen, TEAD-YAP interaction inhibitor project, luminescence, HEK-TIYL cells. TEAD-Gal4/YAP UAS-luciferase luminescence. inhibition, % at 9.12 µM. AID 1259422, 2018. 640,000 tested, 1.4% active; in the data active = inhibition above about 32%;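 also: 0% = median of test compound wells and 100% = reference inhibitor wells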
# FBW7 activator = FBW7 E3 ligase activators, primary screen, biochemical, AlphaScreen, human | normalized activity (activation), % at 26.1 µM | AID 1259310, 2017 | F-box/WD repeat-containing protein 7 (Homo sapiens), Q969H0 | AlphaScreen FBW7–phospho-cyclin E peptide binding, activator screen | 650,000 tested, 0.13% active; in the data active = normalized activity above about 1.9%;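 also: purified mutant Fbw7 with reduced substrate affinity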
# MITF primary = MITF inhibitors, primary screen, biochemical, AlphaScreen, human; Microphthalmia-associated transcription factor (Homo sapiens), O75030; AlphaScreen MITF homodimerization, bead proximity signal; inhibition, % at 2.6 µM; 650,000 tested, 0.91% active; AID 1259374, 2018; in the data active = inhibition above about 50%;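 also: 0% = vehicle wells with protein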
# Target sequence (O75030 whole entry, looked up): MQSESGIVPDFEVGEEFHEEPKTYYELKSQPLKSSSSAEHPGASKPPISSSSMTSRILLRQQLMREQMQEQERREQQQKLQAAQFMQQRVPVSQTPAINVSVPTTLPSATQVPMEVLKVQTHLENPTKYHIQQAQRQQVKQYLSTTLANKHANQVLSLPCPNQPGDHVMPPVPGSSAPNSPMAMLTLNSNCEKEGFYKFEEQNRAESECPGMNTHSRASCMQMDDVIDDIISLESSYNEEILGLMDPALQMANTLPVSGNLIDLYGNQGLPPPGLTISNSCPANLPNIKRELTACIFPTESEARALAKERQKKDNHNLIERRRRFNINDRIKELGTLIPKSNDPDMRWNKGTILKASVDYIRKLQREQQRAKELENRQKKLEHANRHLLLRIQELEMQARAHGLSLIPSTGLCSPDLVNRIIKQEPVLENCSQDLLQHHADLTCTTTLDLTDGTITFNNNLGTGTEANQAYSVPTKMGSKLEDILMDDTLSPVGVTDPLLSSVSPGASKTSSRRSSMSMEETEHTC
# GPR151 activ = activators of human GPR151, primary screen, cell-based, PathHunter beta-arrestin, luminescence | G-protein coupled receptor 151 (Homo sapiens), Q8TDV0 | PathHunter beta-arrestin GPR151 cells | activation, % at 11.2 µM | 650,000 tested, 1% active; in the data active = activation above about 4.9%;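 also: 0% = median of compound wells and 100% = cells with positive control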
# MITF inh conf = MITF inhibitors, retest of hits, confirmation, biochemical, AlphaScreen, triplicate; 4,700 tested, 16% active; AID 1259372, 2018; AlphaScreen MITF homodimerization, biotin/His-MITF beads; shares compounds with MITF primary; inhibition, % at 2.6 µM;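 active = inhibition above a cutoff derived from the DMSO control wells, cut at about 28% in these data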;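 also: 0% = MITF dimer wells with DMSO only; inhibitors lower the bead chemiluminescence by keeping MITF from dimerizing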
# AlphaScreen DR = AlphaScreen optical interference compounds, dose response, counter-screen, biochemical, HTS. shares compounds with MITF primary. AID 1259373, 2018. IC50, µM. 480 tested, 6% active. AlphaScreen optical interference counterscreen, cell-free; call rule not given here
# AlphaScreen intf2 = AlphaScreen optical interference compounds, counter-screen for MITF inhibitor project, biochemical, triplicate. shares compounds with MITF primary. LysRS AlphaScreen counterscreen, signal interference. inhibition, % at 2.6 µM. 4,700 tested, 7.6% active;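 active = inhibition above a cutoff derived from the DMSO control wells, cut at about 30% in these data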
# * hit, by the source's call; i = inactive; nt = no result shown.
SMILES,TEAD-YAP block,FBW7 activator,MITF primary,GPR151 activ,MITF inh conf,AlphaScreen intf2,others
C=CCc1cc(OC)ccc1OCCCCn1cncn1,5,0,76*,-1,-20,0,
CCOC(=O)c1ccc(N2C(=O)C(=O)/C(=C(\O)c3ccc(OC)cc3)C2c2ccccc2[N+](=O)[O-])cc1 (stereo unspecified),-20,0,52*,-5,12,11,
N#Cc1ccccc1NC(=O)CN1CCN(Cc2ccccc2)CC1,-6,0,60*,-1,4,0,
c1ccc(CCNc2nccn3c(-c4ccoc4)cnc23)nc1,31,0,-23,-3,nt,nt,
O=C(O)c1cc(NN=C2CCCC2)ccc1Cl,-21,-1,72*,1,73*,1,AlphaScreen DR=>7.2
O=C(CCCCC1SCC2NC(=O)NC21)NC1(c2ccc3c(c2)OCO3)CCCC1 (stereo unspecified),-7,-1,113*,1,102*,18,AlphaScreen DR=i
CC(=O)Cn1c(C(=O)O)c(-n2cccc2)c2ccccc21,-1,0,6,0,nt,nt,
CN(CC1Cc2ccccc2O1)C(=O)COc1ccc(N2CCCC2)nn1 (stereo unspecified),6,0,5,0,nt,nt,
CC1=NN(c2ccc(S(=O)(=O)O)cc2)C(=O)/C1=C\c1ccc(Br)cc1,1,0,15,0,nt,nt,
O=C(CNCCN1CCOCC1)Nc1ccc(N2CCCCCC2)cc1,-4,0,32,0,nt,nt,
Fc1ccc(CN2CCN(CCCc3ccccc3)CC2)cc1,-4,0,59*,-1,5,0,
CC(=O)c1ccc(OCCCCN2CCN(C)CC2)cc1,-8,0,52*,0,9,22,
O=c1[nH]c(/C=C/c2ccco2)nc(O)c1[N+](=O)[O-],2,-1,83*,0,67*,-7,AlphaScreen DR=>6.5
Oc1ccc(CN2CCOCC2)c2cccnc12,67*,0,91*,0,99*,99*,
COc1ccccc1N1CCN(Cc2cccc(OC)c2OC)CC1,7,1,23,0,nt,nt,
Cc1cccc(NC(=O)CC(C)(C)C)c1C,-4,0,2,0,nt,nt,
COc1cc(-n2c(=O)c3ccccc3n(CC(=O)C(C)(C)C)c2=O)cc(OC)c1OC,-3,1,22,0,nt,nt,
O=C(c1ccncc1)N1CCN(Cc2ccc3c(c2)OCO3)CC1,-6,1,87*,-1,-1,1,
CN(C)CC(=O)Nc1c2c(nc3c1CCC3)CCCC2,-8,0,59*,-1,0,0,
C=CCc1cc(OC)ccc1OCCN1CCN(C)CC1,16,0,67*,-2,11,3,
O=C(NC(=S)Nc1ccc(-c2nc3cc(Cl)ccc3o2)cc1)c1cc2ccccc2o1,-10,0,-12,1,nt,nt,
CCCc1nn2c(N)cc(=O)nc2s1,-5,1,5,2,nt,nt,
CCOC(=O)CN1C(=O)C(O)(CC(=O)c2ccc3c4c(cccc24)CC3)c2ccccc21 (stereo unspecified),-9,0,-6,1,nt,nt,
Cc1ccc(NC(=O)CC2SCCNC2=O)cc1 (stereo unspecified),-22,0,6,-1,nt,nt,
CCc1nc2c(sc3cccc(F)c32)c(=O)n1CC(=O)NCc1ccc(Cl)cc1,-4,0,55*,-1,-5,-5,
Cc1ccc(C(C)(C)C)c(OCCn2ccnc2)c1,-13,0,28,-2,nt,nt,
CCOc1ccccc1NC(=O)c1ccc(F)c(S(=O)(=O)N2CCN(c3ccccc3F)CC2)c1,1,0,-3,-1,nt,nt,
CCOc1ccc(CN2CCN(Cc3cccc(Oc4ccccc4)c3)CC2)cc1,-1,0,27,1,nt,nt,
